Assay results reported in PubChem BioAssay (Tox21).
Several values for one entry are separate records, joined by “and”; a condition that tells them apart may be missing. Equal values may be shown once. Inconclusive results are not listed. Where a call stands in place of a potency, no number is given. Some structures have more than one record in an assay (separate samples or runs), and their calls can disagree. Activity calls are given as the source filed them. Unless noted, the call rests on the fitted dose curve; in most records, active means well fitted curve in the direction sought with a large enough effect in the repeat runs; inconclusive means weak or mixed curves; inactive means no such curve, though single readings can be large; an effect the other way counts as inactive or inconclusive.

Tests used:
[1] = Human pregnane X receptor (PXR) small molecule agonists, qHTS cell viability counter screen (AID 1346977); further: nearly all actives have a fitted effect of over 50% in size; further: potency means the concentration at half of the fitted maximal effect
In short: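 Viability counter screen: CellTiter-Fluor signal in PXR-Luc HepG2 cells, 24hr compound exposure, 37C, 5% CO2.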

[2] = Caspase-3/7 induction in HepG2 cells by small molecules, qHTS assay (AID 1346978); further: nearly all actives have a fitted effect of over 15% in size; further: potency means the concentration at half of the fitted maximal effect
In short: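 Wild-type HepG2 cells, 2,000/well, settled 5 hr at 37 C and 5% CO2, then compound-treated for 17 hr; caspase-3/7 activity read by luminescent Caspase-Glo 3/7 after 30 min at room temperature.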

[3] = Caspase-3/7 induction in CHO-K1 cells by small molecules, qHTS cell viability counter screen (AID 1346979); further: nearly all actives have a fitted effect of over 35% in size; further: potency means the concentration at half of the fitted maximal effect
In short: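 Viability readout by fluorescence (CellTiter-Fluor) on wild-type CHO-K1 cells exposed for 16hr at 37C and 5% CO2 to compounds delivered in DMSO; reagent incubated 1hr before reading.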

[4] = Caspase-3/7 induction in CHO-K1 cells by small molecules, qHTS assay (AID 1346980); further: nearly all actives have a fitted effect of over 15% in size
In short: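 Wild-type CHO-K1 cells exposed to compounds for 17hr at 37 C, 5% CO2. Caspase-3/7 activity then measured by Caspase-Glo 3/7 luminescence after 30min at room temperature.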

[5] = Caspase-3/7 induction in HepG2 cells by small molecules, qHTS cell viability counter screen (AID 1346981); further: nearly all actives have a fitted effect of over 30% in size; further: potency means the concentration at half of the fitted maximal effect
In short: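 After a 5-hr attachment period at 37 C and 5% CO2, wild-type HepG2 cells received compounds in DMSO. Sixteen hours later CellTiter-Fluor was dispensed and the fluorescent signal quantified after a further hour.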

[6] = target: Nuclear receptor subfamily 1 group I member 2 (Rattus norvegicus) (UniProt Q9R1A7); assay: Rat pregnane X receptor (rPXR) activation by small molecules, qHTS assay (AID 1346983); conditions: rPXR luciferase reporter cells, One-Glo luminescence, 24 h; stronger effect = higher value; further: nearly all actives have a fitted effect of over 20% in size
In short: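 Cell-based rPXR activation assay: rPXR cells, 2,000 per well, rested 5hr at 37 C, then exposed to compounds in DMSO for 24 hr at 37 C. Luciferase activity read by One-Glo luminescence after 30 min at room temperature.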

[7] = target: Acetylcholinesterase (Homo sapiens) (UniProt P22303); assay: Acetylcholinesterase (AChE) small molecule antagonists: colormetric cell-based qHTS assay (AID 1347395; calls by dose curve; further: nearly all actives have a fitted effect of over 30% in size)
Sequence of Acetylcholinesterase (Homo sapiens) (P22303 whole entry, looked up): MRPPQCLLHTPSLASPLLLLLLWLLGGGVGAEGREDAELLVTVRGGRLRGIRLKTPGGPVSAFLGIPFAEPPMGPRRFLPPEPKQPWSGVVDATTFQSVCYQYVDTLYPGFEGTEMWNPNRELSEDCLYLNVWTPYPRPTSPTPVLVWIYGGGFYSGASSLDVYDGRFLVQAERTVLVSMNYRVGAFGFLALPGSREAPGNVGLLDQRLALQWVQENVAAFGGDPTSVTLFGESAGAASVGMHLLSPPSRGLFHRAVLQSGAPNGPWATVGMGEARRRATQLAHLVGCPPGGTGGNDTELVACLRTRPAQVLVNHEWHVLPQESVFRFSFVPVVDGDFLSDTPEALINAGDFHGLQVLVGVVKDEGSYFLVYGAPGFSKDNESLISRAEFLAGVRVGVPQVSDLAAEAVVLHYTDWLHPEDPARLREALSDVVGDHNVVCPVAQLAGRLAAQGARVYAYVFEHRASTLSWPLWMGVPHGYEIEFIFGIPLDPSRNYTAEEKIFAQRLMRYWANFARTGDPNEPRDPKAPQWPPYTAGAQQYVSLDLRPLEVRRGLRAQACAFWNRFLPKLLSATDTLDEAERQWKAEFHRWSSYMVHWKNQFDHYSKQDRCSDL
In short: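 Homogeneous whole-cell format. SH-SY5Y cells seeded overnight, dosed with compound (30 min, 37 C, 5% CO2), then given DTNB/acetylthiocholine cocktail for 90 min at 37 C; colorimetric signal.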

[8] = target: Acetylcholinesterase (Homo sapiens) (UniProt P22303); assay: Acetylcholinesterase (AChE) small molecule antagonists: enzyme-based qHTS assay (AID 1347397; calls by dose curve; further: nearly all actives have a fitted effect of over 55% in size; further: potency means the concentration at half of the fitted maximal effect); conditions: Potency: AChE enzyme activity inhibition
In short: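 In this quantitative HTS, compounds from the Tox21 10K collection were preincubated 30 min at ambient temperature with recombinant human AChE dispensed at 50 mU/mL. Hydrolysis of acetylthiocholine was then followed for 10 min by DTNB colour development.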

[9] = target: Acetylcholinesterase (Homo sapiens) (UniProt P22303); assay: Acetylcholinesterase (AChE) small molecule antagonists: fluorescence cell-based qHTS assay (AID 1347398; calls by dose curve; further: nearly all actives have a fitted effect of over 50% in size); conditions: Potency: AChE activity
In short: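 Cells (SH-SY5Y) attached overnight, were dosed with compound or DMSO vehicle for 30 min at 37 C, and then incubated 40 min at room temperature with acetylthiocholine and Thiolite Green; green fluorescence indexed AChE activity.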

[10] = target: Acetylcholinesterase (Homo sapiens) (UniProt P22303); assay: Acetylcholinesterase (AChE) small molecule antagonists: enzyme-based qHTS assay with human liver microsomes (AID 1347399; calls by dose curve; further: nearly all actives have a fitted effect of over 60% in size); conditions: Potency: qHTS inhibition
In short: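 Recombinant human AChE (50 mU/mL in the enzyme mix) and human liver microsomes (0.25 mg/mL final) were preincubated with compound and NADPH (0.25 mg/mL final) for 30 min at 37 C. Acetylthiocholine/DTNB was then added; thiocholine was read colorimetrically after 10 min at room temperature.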

[11] = target: Cytochrome P450 2D6 (Homo sapiens) (UniProt P10635); assay: Cytochrome P450 Family 2 Subfamily D Member 6 (CYP2D6) small molecule antagonists: luciferase reporter qHTS assay (AID 1671196); further: nearly all actives have a fitted effect of over 50% in size; further: potency means the concentration at half of the fitted maximal effect
Sequence of Cytochrome P450 2D6 (Homo sapiens) (P10635 whole entry, looked up): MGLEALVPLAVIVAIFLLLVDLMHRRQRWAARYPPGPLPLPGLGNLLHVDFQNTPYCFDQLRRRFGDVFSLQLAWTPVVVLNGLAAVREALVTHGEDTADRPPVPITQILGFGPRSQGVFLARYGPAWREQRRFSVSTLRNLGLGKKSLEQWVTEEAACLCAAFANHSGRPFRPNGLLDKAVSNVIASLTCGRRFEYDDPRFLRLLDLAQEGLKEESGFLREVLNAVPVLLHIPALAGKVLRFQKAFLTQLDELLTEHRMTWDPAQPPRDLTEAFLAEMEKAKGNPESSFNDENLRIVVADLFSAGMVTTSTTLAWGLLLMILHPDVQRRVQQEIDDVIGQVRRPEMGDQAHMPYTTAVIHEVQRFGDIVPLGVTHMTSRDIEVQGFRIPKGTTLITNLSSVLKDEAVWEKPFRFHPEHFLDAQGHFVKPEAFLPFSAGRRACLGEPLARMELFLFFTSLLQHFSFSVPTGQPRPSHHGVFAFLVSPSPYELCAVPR
In short: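 Room-temperature luminescent CYP2D6 activity assay: compound preincubated 10 min with enzyme–substrate mix, NADPH-initiated reaction 1 h, detection reagent 20 min before reading.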

[12] = target: Cytochrome P450 2C19 (Homo sapiens) (UniProt P33261); assay: Cytochrome P450 Family 2 Subfamily C Member 19 (CYP2C19) small molecule antagonists: luciferase reporter qHTS assay (AID 1671197); further: nearly all actives have a fitted effect of over 65% in size; further: potency means the concentration at half of the fitted maximal effect
Sequence of Cytochrome P450 2C19 (Homo sapiens) (P33261 whole entry, looked up): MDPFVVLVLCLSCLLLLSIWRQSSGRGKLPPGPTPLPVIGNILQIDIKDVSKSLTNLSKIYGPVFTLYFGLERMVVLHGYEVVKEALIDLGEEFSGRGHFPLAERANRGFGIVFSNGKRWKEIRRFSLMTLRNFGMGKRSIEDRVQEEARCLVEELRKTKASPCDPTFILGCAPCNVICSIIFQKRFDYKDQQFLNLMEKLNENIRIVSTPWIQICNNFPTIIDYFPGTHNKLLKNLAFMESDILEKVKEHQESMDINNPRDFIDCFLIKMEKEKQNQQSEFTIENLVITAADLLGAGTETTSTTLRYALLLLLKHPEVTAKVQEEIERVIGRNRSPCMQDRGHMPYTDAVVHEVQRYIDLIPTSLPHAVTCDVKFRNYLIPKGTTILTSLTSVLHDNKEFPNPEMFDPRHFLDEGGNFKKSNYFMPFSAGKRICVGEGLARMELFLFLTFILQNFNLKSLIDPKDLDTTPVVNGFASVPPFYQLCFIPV
In short: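 Inhibition of CYP2C19 was scored from loss of luminescence in a P450-Glo proluciferin substrate assay, NADPH-started and run 1 h at 37C, with ketoconazole as positive control.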

[13] = target: Cytochrome P450 2C9 (Homo sapiens) (UniProt P11712); assay: Cytochrome P450 Family 2 Subfamily C Member 9 (CYP2C9) small molecule antagonists: luciferase reporter qHTS assay (AID 1671198); further: nearly all actives have a fitted effect of over 50% in size; further: potency means the concentration at half of the fitted maximal effect
Sequence of Cytochrome P450 2C9 (Homo sapiens) (P11712 whole entry, looked up): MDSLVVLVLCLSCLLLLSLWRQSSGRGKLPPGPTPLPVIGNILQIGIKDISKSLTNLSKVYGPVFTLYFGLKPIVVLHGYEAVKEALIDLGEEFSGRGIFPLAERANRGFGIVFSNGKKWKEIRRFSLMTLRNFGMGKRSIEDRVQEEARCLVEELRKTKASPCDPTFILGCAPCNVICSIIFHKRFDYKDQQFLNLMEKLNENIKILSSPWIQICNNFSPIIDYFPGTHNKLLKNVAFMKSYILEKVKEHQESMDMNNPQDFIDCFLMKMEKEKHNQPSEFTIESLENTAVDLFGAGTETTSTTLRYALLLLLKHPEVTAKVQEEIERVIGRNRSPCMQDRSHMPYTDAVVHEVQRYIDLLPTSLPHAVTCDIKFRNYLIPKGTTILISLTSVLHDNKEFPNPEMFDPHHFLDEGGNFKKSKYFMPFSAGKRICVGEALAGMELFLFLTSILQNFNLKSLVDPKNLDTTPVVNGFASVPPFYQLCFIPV
In short: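 P450-Glo proluciferin substrate with CYP2C9 enzyme; 10 min RT preincubation, then NADPH regeneration 1 h at 37C; luciferin detection reagent 20 min RT, luminescence in relative luminescence units.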

[14] = target: Cytochrome P450 1A2 (Homo sapiens) (UniProt P05177); assay: Cytochrome P450 Family 1 Subfamily A Member 2 (CYP1A2) small molecule antagonists: luciferase reporter qHTS assay (AID 1671199); further: nearly all actives have a fitted effect of over 50% in size; further: potency means the concentration at half of the fitted maximal effect
Sequence of Cytochrome P450 1A2 (Homo sapiens) (P05177 whole entry, looked up): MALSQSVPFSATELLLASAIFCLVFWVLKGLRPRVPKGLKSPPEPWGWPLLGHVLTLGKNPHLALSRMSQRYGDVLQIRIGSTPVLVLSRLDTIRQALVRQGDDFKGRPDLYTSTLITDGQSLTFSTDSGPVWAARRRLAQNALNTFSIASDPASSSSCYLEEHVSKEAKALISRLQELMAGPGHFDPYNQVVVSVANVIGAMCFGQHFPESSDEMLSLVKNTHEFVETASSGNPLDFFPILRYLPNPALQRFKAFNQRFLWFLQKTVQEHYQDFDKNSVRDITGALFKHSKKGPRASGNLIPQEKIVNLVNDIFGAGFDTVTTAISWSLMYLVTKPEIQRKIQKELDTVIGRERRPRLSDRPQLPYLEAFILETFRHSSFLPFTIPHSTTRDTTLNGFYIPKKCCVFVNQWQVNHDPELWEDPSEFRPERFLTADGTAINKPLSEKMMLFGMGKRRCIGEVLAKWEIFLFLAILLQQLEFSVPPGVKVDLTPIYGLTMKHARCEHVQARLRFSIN
In short: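 Room-temperature CYP1A2 reaction with proluciferin substrate: compounds added from DMSO, 10 min preincubation, NADPH regeneration for 1 h. Luciferin detection reagent then added; luminescence recorded as RLU.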

[15] = target: Voltage-gated inwardly rectifying potassium channel KCNH2 (Homo sapiens) (UniProt Q12809); assay: Human Ether-a-go-go-Related Gene (hERG) channel small molecule antagonists: fluorescence cell-based qHTS assay (AID 1671200); further: nearly all actives have a fitted effect of over 50% in size; further: potency means the concentration at half of the fitted maximal effect
Sequence of Voltage-gated inwardly rectifying potassium channel KCNH2 (Homo sapiens) (Q12809 whole entry, looked up): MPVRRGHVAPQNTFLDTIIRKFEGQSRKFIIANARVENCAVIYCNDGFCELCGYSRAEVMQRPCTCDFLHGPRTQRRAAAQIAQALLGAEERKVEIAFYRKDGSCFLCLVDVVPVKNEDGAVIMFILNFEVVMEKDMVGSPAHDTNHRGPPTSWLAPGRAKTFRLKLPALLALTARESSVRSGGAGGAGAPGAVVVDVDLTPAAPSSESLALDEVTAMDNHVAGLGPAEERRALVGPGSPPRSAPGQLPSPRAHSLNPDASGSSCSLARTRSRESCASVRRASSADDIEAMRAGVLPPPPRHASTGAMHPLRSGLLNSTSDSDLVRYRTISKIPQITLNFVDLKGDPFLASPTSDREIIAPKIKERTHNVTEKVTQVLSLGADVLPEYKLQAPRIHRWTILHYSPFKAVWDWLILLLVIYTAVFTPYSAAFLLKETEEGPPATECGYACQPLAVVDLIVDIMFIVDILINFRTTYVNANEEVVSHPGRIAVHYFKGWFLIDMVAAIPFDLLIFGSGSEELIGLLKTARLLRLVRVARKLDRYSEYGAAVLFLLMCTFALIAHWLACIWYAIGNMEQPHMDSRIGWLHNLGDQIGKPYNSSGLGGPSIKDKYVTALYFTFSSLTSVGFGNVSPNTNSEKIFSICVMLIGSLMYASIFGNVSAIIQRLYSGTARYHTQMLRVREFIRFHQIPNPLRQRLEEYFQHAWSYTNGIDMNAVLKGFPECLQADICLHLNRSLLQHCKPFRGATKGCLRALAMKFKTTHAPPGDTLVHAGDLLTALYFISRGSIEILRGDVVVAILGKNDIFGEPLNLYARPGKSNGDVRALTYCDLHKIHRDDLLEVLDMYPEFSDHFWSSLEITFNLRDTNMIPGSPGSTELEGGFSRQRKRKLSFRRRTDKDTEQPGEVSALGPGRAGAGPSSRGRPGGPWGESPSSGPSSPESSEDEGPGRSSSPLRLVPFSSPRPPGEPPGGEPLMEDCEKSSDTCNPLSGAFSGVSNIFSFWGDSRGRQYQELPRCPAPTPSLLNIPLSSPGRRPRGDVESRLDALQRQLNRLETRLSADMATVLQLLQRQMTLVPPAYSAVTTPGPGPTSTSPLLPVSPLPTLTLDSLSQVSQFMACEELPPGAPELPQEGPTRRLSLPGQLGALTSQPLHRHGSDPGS
In short: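 Thallium served as the potassium surrogate; its influx into dye-loaded U2OS cells carrying the channel was measured by fluorescence over 2 min.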

[16] = target: Cytochrome P450 3A4 (Homo sapiens) (UniProt P08684); assay: Cytochrome P450 Family 3 Subfamily A Member 4 (CYP3A4) small molecule antagonists: luciferase reporter qHTS assay (AID 1671201); further: nearly all actives have a fitted effect of over 50% in size; further: potency means the concentration at half of the fitted maximal effect
Sequence of Cytochrome P450 3A4 (Homo sapiens) (P08684 whole entry, looked up): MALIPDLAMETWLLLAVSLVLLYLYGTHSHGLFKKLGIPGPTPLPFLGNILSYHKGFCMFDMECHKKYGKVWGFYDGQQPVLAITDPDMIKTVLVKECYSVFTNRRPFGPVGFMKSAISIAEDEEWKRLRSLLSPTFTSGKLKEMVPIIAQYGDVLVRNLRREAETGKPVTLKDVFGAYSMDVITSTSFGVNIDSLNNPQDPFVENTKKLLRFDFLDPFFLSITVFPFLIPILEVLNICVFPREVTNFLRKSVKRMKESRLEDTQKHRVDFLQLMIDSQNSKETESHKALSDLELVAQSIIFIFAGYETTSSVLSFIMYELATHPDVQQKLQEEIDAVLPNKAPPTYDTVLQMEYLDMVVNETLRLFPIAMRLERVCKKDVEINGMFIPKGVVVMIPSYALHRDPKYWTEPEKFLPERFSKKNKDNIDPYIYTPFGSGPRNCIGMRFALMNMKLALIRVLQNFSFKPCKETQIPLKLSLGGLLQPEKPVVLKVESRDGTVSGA
In short: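 Relative luminescence units after 20 min with luciferin detection reagent served as read-out. Beforehand, CYP3A4 turned over a proluciferin substrate for 1 h at room temperature with NADPH regeneration, following 10 min compound preincubation.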

[17] = target: Nuclear receptor subfamily 1 group I member 2 (Homo sapiens) (UniProt O75469); assay: Human pregnane X receptor (PXR) small molecule agonists, qHTS assay (AID 1346982); further: nearly all actives have a fitted effect of over 35% in size; further: potency means the concentration at half of the fitted maximal effect
Sequence of Nuclear receptor subfamily 1 group I member 2 (Homo sapiens) (O75469 whole entry, looked up): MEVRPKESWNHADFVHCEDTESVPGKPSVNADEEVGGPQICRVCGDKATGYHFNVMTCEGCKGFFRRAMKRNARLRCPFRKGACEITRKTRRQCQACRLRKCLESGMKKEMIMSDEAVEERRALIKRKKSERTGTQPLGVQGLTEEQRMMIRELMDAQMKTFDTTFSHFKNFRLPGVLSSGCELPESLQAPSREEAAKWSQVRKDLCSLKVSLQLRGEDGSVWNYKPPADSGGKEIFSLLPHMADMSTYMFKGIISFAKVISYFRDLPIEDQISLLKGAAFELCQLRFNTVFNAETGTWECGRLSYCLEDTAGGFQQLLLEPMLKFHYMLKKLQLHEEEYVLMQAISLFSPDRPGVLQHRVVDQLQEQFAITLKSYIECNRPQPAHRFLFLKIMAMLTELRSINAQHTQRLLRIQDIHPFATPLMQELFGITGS
In short: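 Tox21 qHTS; PXR-Luc HepG2; compounds pinned from DMSO; 24 hr, 37 C; ONE-Glo luciferase detection, 30 min room temperature.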

Row | SMILES | Potency [1] | Potency [2] | Potency [3] | Potency [4] | Potency [5] | max activation [6] | Potency [7] | Potency [8] | Potency [9] | Potency [10] | Potency [11] | Potency [12] | Potency [13] | Potency [14] | Potency [15] | Potency [16] | Potency [17]
1 | NC(=O)CN1CCCC1=O | inactive | inactive | inactive | inactive | inactive | -4.89% (inactive) | inactive | inactive | inactive | inactive | inactive | inactive | inactive | inactive | inactive | inactive | –
2 | N#Cc1cccnc1 | inactive | inactive | inactive | inactive | inactive | – | inactive | inactive | – | inactive | inactive | 38.8 µM (active) and inactive | – | inactive | inactive | inactive | inactive
3 | CCC(=O)Nc1ccc(Cl)c(Cl)c1 | inactive | inactive | – | inactive | inactive | – | inactive | inactive | inactive | inactive | 36.3 µM (active) | 22.9 µM (active) and 35.6 µM (active) | 64.6 µM (active) and 63.3 µM (active) | 5.13 µM (active) and 7.1 µM (active) | inactive | – | –
4 | CCOP(=O)(O)OCC (tested in a mixture with another compound) | inactive and 24.1 µM (active) | inactive | inactive and 24.1 µM (active) | inactive | inactive and 68 µM (active) | – | inactive | inactive and 31.4 µM (active) | – | inactive | 40.3 µM (active) and 886 nM (active) | 79 µM (active) | inactive and 55.9 µM (active) | 79 µM (active) | inactive and 6.12 µM (active) | inactive and 55.9 µM (active) | inactive and 4.29 µM (active)
5 | CC(C)(c1ccccc1)c1ccc(O)cc1 | inactive | 60.6 µM (active) | – | inactive | inactive | – | inactive | inactive | – | inactive | inactive | inactive | 11.2 µM (active) and 12.6 µM (active) | inactive | inactive | inactive | 27.1 µM (active) and 19.3 µM (active)
6 | Cc1cc(Cl)ccc1N=CN(C)C | inactive | inactive | inactive | inactive | inactive | – | – | – | – | – | 35.6 µM (active) | 79.6 µM (active) and inactive | inactive | 22.4 µM (active) and 28.3 µM (active) | inactive | inactive | –
